IEC-6 cytotox: kills IEC-6 intestinal cells in KLF5 counter-screen | IEC-6 cytotoxicity, luminescence viability | 290,000 tested, 0.78% active | AID 1825 | inhibition, % at 5 µM; in the data active means inhibition above about 22%
aSyn UTR inh: MLPCN primary screen, SNCA 5' untranslated region. alpha-synuclein 5'UTR reporter, inhibitor activity. inhibition, % (tested at 7.5 µM). 300,000 tested, 0.82% active; in the data active means inhibition above about 60%;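 further: H4 neuroglioblastoma cells stably carrying SNCA 5'UTR luciferase fusion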
APP transl inh: APP translation inhibition; SH-SY5Y APP 5'UTR-luciferase reporter, luminescence; inhibition, % at 2 µM; 190,000 tested, 0.82% active; AID 1285;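 active means inhibition above a set limit, derived from the sample mean plus 3 SD, cut at about 45% in these data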
KLF5 inhibitor: inhibitors of KLF5 expression; 290,000 tested, 0.23% active; inhibition, % at 5 µM; AID 1700; DLD-1 KLF5 promoter-luciferase reporter, luminescence;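 active means inhibition above a per-plate limit of that plate's mean compound inhibition plus 3 SD, cut at about 60% in these data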;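 further: higher means less KLF5 promoter-driven luciferase light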
BaF3 parental: reduces parental Ba/F3 cell viability, JAK2V617F counter-screen; inhibition, % at 5.6 µM; 220,000 tested, 1.1% active; CellTiter-Glo ATP luminescence;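 active means inhibition above a per-campaign cutoff, the mean inhibition of all tested compounds plus 3 SD, cut at about 27% in these data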
Ba/F3 V617F tox: lowers viability of Ba/F3 cells expressing EpoR and JAK2V617F; ATP luminescence; inhibition, % at 5.6 µM; 220,000 tested, 1.1% active;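 active means inhibition above the campaign mean plus 3 SD over all tested compounds, cut at about 24% in these data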;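 further: cytokine-independent growth of Ba/F3 cells driven by EpoR plus mutant JAK2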
Each line names hits and unclear results; the compound was inactive in the other large screens. A selection: hits, their analogues and other compounds. The true share with any hit is near 2.1%.

CN(C)c1cc[n+](CC(=O)c2ccc(-c3ccccc3)cc2)cc1	BaF3 parental 68, Ba/F3 V617F tox 99
COc1ccc(/C=C/C(=O)O)cc1S(=O)(=O)NCc1ccco1	none (no result: APP transl inh)
NC(=O)c1cc(Br)cc2c3c([nH]c12)CCCC3	none
CC(=O)Nc1ccc(S(=O)(=O)NCc2ccncc2)cc1	BaF3 parental 37.0, Ba/F3 V617F tox 32.0
Cc1cccc2cc3c(N)c(C#N)sc3nc12	aSyn UTR inh 84
CC(Cc1ccccc1)NC(=O)CN1C(=O)c2ccccc2S1(=O)=O (stereo unspecified)	none (no result: APP transl inh, BaF3 parental, Ba/F3 V617F tox)
CSc1ccc(Cl)c(C(=O)OCC(=O)N(C)CCC#N)c1	none
CC(=O)N1CCOc2ccc(S(=O)(=O)NCC3CCC(C(=O)Nc4ncccc4C)CC3)cc21 (stereo unspecified)	none (no result: APP transl inh, BaF3 parental, Ba/F3 V617F tox)
Cc1ccc[n+](CC(=O)c2ccc(Br)cc2)c1	none (no result: APP transl inh, BaF3 parental, Ba/F3 V617F tox)
Cc1cccc(Oc2ccc(NC(=O)c3ccccc3C(=O)O)cc2)c1C	none
Cc1ccc(/C=C2\CCC3=C2OC(N)=C(C#N)C3c2ccc(C)cc2)cc1 (stereo unspecified)	APP transl inh 47
CC(C)CCNCC(O)CON=C1c2ccccc2-c2ccccc21 (stereo unspecified)	aSyn UTR inh 86.2
CN(C)c1ccc(NC(=O)CSc2nc(C3CC3)nc3ccccc23)cc1	none (no result: APP transl inh, BaF3 parental, Ba/F3 V617F tox)
CCc1nnc(NC(=O)c2csc3c2CCC(C)C3)s1 (stereo unspecified)	none
CCC(CNc1cc(OC)cc2cccnc12)NC1CCCCC1 (stereo unspecified)	BaF3 parental 27, Ba/F3 V617F tox 43 (no result: APP transl inh)
Oc1ccccc1/C=N/Nc1ccccc1	none
Fc1ccc(-c2csc(-c3cccnc3)n2)cc1F	none (no result: APP transl inh, BaF3 parental, Ba/F3 V617F tox)
COC(=O)[C@H](Cc1ccccc1)NC(=O)C1CCN(C(=O)[C@H](C)NS(=O)(=O)c2ccc(C)cc2)CC1	none (no result: APP transl inh, BaF3 parental, Ba/F3 V617F tox)
CCOC(=O)c1sc(NS(=O)(=O)c2ccccc2Cl)nc1C	BaF3 parental 51
Oc1ccc(N=Nc2c(O)ccc3ccccc23)cc1	BaF3 parental 42
CC[n+]1ccc(C)c2cc(SC(F)(F)F)ccc21	BaF3 parental 35
COCCCC1CCN(C(=O)C2CCC(=O)N(CCc3cccc(F)c3)C2)CC1 (stereo unspecified)	none (no result: APP transl inh, BaF3 parental, Ba/F3 V617F tox)
COc1ccc(-c2nn(-c3ccccc3)cc2/C=N/N=C(N)N)cc1OC	none
O=C(Cc1cccc2ccccc12)Nc1ccc(-c2cc3ccccc3oc2=O)cc1	aSyn UTR inh 65
Brc1ccc2[nH]c3c(c2c1)CCC3	none (no result: APP transl inh)
CC1CCC(NC(=O)CCn2ccc3cc(S(=O)(=O)N4CCCC4)ccc32)CC1 (stereo unspecified)	none (no result: APP transl inh, BaF3 parental, Ba/F3 V617F tox)
CCN(CC)CCn1c(=N)n(CC(O)COc2cccc(C)c2)c2ccccc21 (stereo unspecified)	none
CCOCC(=O)Nc1cc(C(=O)Nc2ccc(F)cc2)ccc1Cl	none
O=[N+]([O-])c1cc(-c2ccc(/C=N\n3cnnc3)o2)cc([N+](=O)[O-])c1	none (no result: APP transl inh, BaF3 parental, Ba/F3 V617F tox)
NC(=O)COC(=O)c1ccccc1Nc1ccc(SC(F)F)cc1	none
COc1ccc(NC(=O)C(c2ccccc2)c2ccccc2)cn1	none
COCCn1c(=S)[nH]c2cc(C(=O)N3CCN(c4ccccc4OC)CC3)ccc2c1=O	none (no result: aSyn UTR inh)
CC(C)(C)C1C/C(=C/c2ccccn2)C(=O)/C(=C/c2ccccn2)C1 (stereo unspecified)	aSyn UTR inh 103, APP transl inh 95
O=C(COc1ccccc1)Nc1ccc(S(=O)(=O)Nc2ncccn2)cc1	none
COc1ccc(NCc2ccsc2)cc1	none (no result: APP transl inh, BaF3 parental, Ba/F3 V617F tox)
CCN(CC)CCn1cnc2c([nH]c3cccc(OC)c32)c1=O	BaF3 parental 69
COc1cc(-c2[nH]nc3c2C(c2ccco2)C(C#N)=C(N)O3)cc(OC)c1OC (stereo unspecified)	none
Cc1cc(C)cc(Oc2ccccc2CO)c1	none (no result: aSyn UTR inh)
COC(=O)Nc1ccc(S(=O)(=O)N2CCCc3ccccc32)cc1	IEC-6 cytotox 74, aSyn UTR inh 84, APP transl inh 90, BaF3 parental 79, Ba/F3 V617F tox 85
O=C(CSc1nnnn1C1CCCCC1)Nc1ccc(F)cc1	BaF3 parental 56
CC1=Nc2ccccc2/C1=C/c1nc(-c2ccc(C)s2)oc1O	none
Cc1nn(CC(N)=O)c(=O)c2ccccc12	BaF3 parental 44
Cc1ccc(NC(=O)CN2CCN(CCN=CC3=C(O)CC(c4ccc(C)cc4)CC3=O)CC2)cc1 (stereo unspecified)	none
CCCCN(C(=O)c1cccc(S(=O)(=O)N2CCN(C)CC2)c1)c1c(N)n(CCC)c(=O)[nH]c1=O	none (no result: IEC-6 cytotox, APP transl inh, KLF5 inhibitor, BaF3 parental, Ba/F3 V617F tox)
CCc1nn2cc(-c3ccccc3)nc2s1	aSyn UTR inh 80
C=C(C)COc1ccc(-c2[nH]ncc2-c2ccc(Br)cc2)c(O)c1	aSyn UTR inh 91.4, APP transl inh 79.3
Cc1cc2cc(CN(Cc3ccco3)S(=O)(=O)c3c(C)ccc4nsnc34)c(=O)[nH]c2cc1C	aSyn UTR inh 89
O=c1cc(-c2c(F)c(F)c(F)c(F)c2F)oc2c(F)c(F)c(F)c(F)c12	APP transl inh 96.8
CS(=O)(=O)N(CC(=O)Nc1cccc(F)c1)c1cccc([N+](=O)[O-])c1	none
Cc1nc([N+](=O)[O-])c(Sc2nc3ccccc3[nH]2)n1Cc1ccccc1	none
N=c1c2c(n(Cc3cccc(Cl)c3)c3c1CCC3)CCCC2	aSyn UTR inh inconclusive, BaF3 parental 61.0, Ba/F3 V617F tox 71.8
C=CCN(CC=C)C(=O)CCc1nnc(CCc2c[nH]c3ccccc23)o1	none
CCOc1ccccc1OCC(=O)OCC(=O)c1c(C)[nH]c2ccccc12	none (no result: IEC-6 cytotox, APP transl inh, KLF5 inhibitor, BaF3 parental, Ba/F3 V617F tox)
Nc1nc(N)c2cc(Sc3ccc4ccccc4c3)ccc2n1	IEC-6 cytotox 80.9, aSyn UTR inh 96.1, BaF3 parental 101.2, Ba/F3 V617F tox 95.7 (no result: APP transl inh)
COc1cccc(-c2nc(NCc3ccccc3)c3ccccc3n2)c1O	none (no result: APP transl inh, BaF3 parental, Ba/F3 V617F tox)
CC(=O)N(Cc1cccnc1)Cc1cc2ccc(C)cc2[nH]c1=O	BaF3 parental 95.4
Oc1ccc(CNc2ccccc2F)c2cccnc12	aSyn UTR inh 87, APP transl inh 48
CCOC(=O)c1ccc[n+](CC(=O)c2ccc(NC(=O)c3ccccc3)cc2)c1	none (no result: APP transl inh, BaF3 parental, Ba/F3 V617F tox)
CCCCN(C)CCNC(=O)C1CCN(S(=O)(=O)c2cccc3nsnc23)CC1	none (no result: APP transl inh, BaF3 parental, Ba/F3 V617F tox)
CC(C)C(=O)Nc1cccc(C(=O)N2CCCCC2C)c1 (stereo unspecified)	BaF3 parental 48.6, Ba/F3 V617F tox 31.7
O=C(Nc1ccccn1)c1cc(-c2cccnc2)nc2ccc(Br)cc12	aSyn UTR inh 62
CCN1CCN(CCCN(Cc2ccco2)C(=S)Nc2cc(Cl)ccc2C)CC1	BaF3 parental 68.8, Ba/F3 V617F tox 63.1
COCCNc1nc2c(c(=O)n(C)c(=O)n2C)n1Cc1cccc(C(F)(F)F)c1	BaF3 parental 60, Ba/F3 V617F tox 59
CCOC(=O)c1ccccc1NC(=O)CSc1ccc(-c2ccccn2)nn1	aSyn UTR inh 69 (no result: APP transl inh, BaF3 parental, Ba/F3 V617F tox)
CCOc1cnn(-c2cc(Oc3ccc(C)cc3)ncn2)c(=O)c1Cl	APP transl inh 74.3

Bioassay records deposited in PubChem by several laboratories.
